Laboratory results taken from ChEMBL document CHEMBL3988442, “University of Dundee, Small-Polar-MMV Screening Library” (2021).
For part of these data: Potency and affinity values are given separately.

Key:
Set-up in all cases: scale not given: direction of the effect not stated beside the values
[1] = target: Protein translocase subunit SecA (Escherichia coli (strain K12)) (UniProt P10408); assay: Assay to Identify E. coli SecA ATPase Inhibitors; type: functional; conditions: 30 µM
[2] = target: T1, Ubiquitin-activating enzyme e1, putative (Leishmania donovani (strain BPK282A1)) (UniProt E9BSI1); assay: Leishmania donovani Ubiquitin Activating Enzyme (LdE1); type: functional; conditions: 30 µM
T1 sequence (whole entry): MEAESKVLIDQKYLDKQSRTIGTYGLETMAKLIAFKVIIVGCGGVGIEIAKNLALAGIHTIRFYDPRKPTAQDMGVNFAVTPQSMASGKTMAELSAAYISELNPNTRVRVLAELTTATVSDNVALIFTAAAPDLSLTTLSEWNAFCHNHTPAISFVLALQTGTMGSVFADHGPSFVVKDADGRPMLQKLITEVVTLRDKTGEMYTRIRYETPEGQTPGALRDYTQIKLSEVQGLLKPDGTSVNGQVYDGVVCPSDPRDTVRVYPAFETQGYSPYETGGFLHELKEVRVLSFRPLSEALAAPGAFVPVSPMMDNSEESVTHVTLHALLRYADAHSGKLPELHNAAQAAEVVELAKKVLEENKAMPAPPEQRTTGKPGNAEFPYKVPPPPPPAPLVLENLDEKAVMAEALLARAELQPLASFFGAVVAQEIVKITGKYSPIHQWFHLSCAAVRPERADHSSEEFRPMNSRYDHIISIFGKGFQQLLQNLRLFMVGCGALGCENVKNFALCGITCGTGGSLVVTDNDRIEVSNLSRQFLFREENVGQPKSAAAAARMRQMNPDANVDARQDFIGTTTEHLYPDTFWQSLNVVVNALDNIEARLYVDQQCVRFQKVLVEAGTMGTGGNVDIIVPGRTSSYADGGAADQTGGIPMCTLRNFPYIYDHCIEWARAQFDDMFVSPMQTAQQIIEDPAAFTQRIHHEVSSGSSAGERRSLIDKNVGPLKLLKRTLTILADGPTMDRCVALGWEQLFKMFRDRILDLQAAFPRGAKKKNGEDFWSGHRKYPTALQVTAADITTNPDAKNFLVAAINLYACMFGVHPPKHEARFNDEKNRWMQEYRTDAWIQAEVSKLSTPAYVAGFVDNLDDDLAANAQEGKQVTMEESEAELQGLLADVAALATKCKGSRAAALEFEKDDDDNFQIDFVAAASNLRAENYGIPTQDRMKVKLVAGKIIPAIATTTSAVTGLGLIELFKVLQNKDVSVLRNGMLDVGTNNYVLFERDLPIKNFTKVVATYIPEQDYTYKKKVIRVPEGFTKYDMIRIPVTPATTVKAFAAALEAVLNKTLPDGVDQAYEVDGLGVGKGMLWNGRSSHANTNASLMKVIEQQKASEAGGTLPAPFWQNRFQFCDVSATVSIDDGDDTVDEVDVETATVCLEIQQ

[3] = target: AMP-activated protein kinase, AMPK (Homo sapiens) (UniProt P54646+O43741+P54619+Q9UGJ0+Q9Y478+Q13131+Q9UGI9); assay: AMP-dependent Kinase enzyme assay. An in vitro enzyme assay that detects ADP turnover that is directly proportional to AMPK activity. This uses naive AMPK that is activated during the assay with MK-8722; type: functional; conditions: 30 µM
[4] = target: Sialic acid-binding Ig-like lectin 9 (Homo sapiens) (UniProt Q9Y336); assay: Hs-Siglec9 ALPHAscreen SOP 20170721; conditions: 10 µM
Chain of Sialic acid-binding Ig-like lectin 9 (Homo sapiens) (Q9Y336 whole entry): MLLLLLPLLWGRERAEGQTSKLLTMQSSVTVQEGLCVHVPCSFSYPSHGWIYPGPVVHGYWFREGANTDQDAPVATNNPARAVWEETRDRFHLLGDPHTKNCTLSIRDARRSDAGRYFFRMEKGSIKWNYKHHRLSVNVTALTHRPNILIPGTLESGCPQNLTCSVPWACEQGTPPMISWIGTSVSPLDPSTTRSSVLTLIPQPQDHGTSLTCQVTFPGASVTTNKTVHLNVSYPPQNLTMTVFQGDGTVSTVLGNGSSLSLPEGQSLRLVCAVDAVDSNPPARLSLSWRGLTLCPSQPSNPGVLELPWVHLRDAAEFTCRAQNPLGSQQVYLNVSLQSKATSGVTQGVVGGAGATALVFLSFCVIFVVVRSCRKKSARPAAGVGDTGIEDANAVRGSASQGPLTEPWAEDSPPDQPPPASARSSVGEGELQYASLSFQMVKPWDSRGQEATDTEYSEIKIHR

[5] = tested on: Trypanosoma cruzi; assay: Trypanosoma cruzi phosphomannomutase and mannose-1-phosphate guanylyltransferase assay; type: functional; conditions: 10 µM
[6] = target: T2, Arginase-2, mitochondrial (Homo sapiens) (UniProt P78540); assay: in vitro enzyme assay to detect the production of urea directly proportional to the activity of Arginase II; type: functional; conditions: 33.3 µM; also: in the data most compounds retested in dose-response had high values
T2 sequence (whole entry): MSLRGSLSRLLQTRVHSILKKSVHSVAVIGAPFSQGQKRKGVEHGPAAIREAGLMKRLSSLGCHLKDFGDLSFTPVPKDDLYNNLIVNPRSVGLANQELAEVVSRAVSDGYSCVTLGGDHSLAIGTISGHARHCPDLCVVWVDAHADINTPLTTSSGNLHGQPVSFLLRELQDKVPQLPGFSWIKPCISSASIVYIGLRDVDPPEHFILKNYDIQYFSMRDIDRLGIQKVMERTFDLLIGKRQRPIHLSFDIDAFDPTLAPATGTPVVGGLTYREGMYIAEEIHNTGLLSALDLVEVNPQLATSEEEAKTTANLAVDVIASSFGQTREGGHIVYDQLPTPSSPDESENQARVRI

[7] = target: T3, Proteasome subunit beta (Trypanosoma cruzi) (UniProt O96673); assay: Trypanosoma cruzi proteasome chymotrypsin-like activity (TcProtChymo) assay.; also: in the data most compounds retested in dose-response had high values; type: functional; conditions: 9.37 µM
T3 sequence (whole entry): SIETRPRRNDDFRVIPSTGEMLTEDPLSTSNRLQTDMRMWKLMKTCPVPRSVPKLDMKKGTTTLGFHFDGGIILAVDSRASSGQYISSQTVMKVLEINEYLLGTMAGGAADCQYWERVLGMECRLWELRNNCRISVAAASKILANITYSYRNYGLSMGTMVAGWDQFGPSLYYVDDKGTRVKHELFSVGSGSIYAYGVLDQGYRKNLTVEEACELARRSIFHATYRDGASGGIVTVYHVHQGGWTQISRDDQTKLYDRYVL

[8] = species: Homo sapiens; assay: To identify inhibition of the IFN signalling (Jak-Stat) pathway via expression of an eGFP reporter gene under the control of an IFN-stimulated response element (ISRE) containing MxA promoter.; type: functional; conditions: 30 µM
[9] = target: T4, Tyrosyl-tRNA synthetase, putative (Trypanosoma cruzi (strain CL Brener)) (UniProt Q4DSP6); assay: Trypanosoma cruzi tyrosyl tRNA synthetase (TcYRS) _High Tyrosine SOP; type: functional; conditions: 30 µM; also: in the data most compounds retested in dose-response had high values
T4 sequence (whole entry): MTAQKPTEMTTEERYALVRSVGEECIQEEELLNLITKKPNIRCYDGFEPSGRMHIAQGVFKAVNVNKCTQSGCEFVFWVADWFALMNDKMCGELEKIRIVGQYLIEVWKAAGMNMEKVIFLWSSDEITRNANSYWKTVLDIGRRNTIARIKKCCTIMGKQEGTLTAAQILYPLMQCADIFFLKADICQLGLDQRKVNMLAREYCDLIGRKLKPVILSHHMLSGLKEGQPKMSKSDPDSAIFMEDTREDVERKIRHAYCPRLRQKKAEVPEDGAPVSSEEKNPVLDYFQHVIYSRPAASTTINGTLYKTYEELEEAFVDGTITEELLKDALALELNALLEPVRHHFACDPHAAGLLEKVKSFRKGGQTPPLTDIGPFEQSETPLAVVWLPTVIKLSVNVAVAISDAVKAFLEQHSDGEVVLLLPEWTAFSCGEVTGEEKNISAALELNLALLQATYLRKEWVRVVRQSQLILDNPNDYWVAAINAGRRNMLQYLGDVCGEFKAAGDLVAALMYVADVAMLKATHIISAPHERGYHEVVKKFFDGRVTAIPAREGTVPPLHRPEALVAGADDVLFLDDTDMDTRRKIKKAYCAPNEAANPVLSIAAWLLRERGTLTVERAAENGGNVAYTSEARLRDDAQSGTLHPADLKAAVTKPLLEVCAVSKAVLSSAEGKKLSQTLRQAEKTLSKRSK

[10] = target: T4, Tyrosyl-tRNA synthetase, putative (Trypanosoma cruzi (strain CL Brener)); assay: Trypanosoma cruzi tyrosyl tRNA synthetase (TcYRS) SOP; type: functional; conditions: 30 µM
[11] = target: Chromo domain-containing protein 1 (Saccharomyces cerevisiae (strain ATCC 204508 / S288c) (Baker's yeast)) (UniProt P32657); assay: ScCHD-1 Enzyme Inhibition Assay; type: functional; conditions: 30 µM; also: in the data most compounds retested in dose-response had high values
Chain of Chromo domain-containing protein 1 (Saccharomyces cerevisiae (strain ATCC 204508 / S288c) (Baker's yeast)) (P32657 whole entry, the tested form may be a part): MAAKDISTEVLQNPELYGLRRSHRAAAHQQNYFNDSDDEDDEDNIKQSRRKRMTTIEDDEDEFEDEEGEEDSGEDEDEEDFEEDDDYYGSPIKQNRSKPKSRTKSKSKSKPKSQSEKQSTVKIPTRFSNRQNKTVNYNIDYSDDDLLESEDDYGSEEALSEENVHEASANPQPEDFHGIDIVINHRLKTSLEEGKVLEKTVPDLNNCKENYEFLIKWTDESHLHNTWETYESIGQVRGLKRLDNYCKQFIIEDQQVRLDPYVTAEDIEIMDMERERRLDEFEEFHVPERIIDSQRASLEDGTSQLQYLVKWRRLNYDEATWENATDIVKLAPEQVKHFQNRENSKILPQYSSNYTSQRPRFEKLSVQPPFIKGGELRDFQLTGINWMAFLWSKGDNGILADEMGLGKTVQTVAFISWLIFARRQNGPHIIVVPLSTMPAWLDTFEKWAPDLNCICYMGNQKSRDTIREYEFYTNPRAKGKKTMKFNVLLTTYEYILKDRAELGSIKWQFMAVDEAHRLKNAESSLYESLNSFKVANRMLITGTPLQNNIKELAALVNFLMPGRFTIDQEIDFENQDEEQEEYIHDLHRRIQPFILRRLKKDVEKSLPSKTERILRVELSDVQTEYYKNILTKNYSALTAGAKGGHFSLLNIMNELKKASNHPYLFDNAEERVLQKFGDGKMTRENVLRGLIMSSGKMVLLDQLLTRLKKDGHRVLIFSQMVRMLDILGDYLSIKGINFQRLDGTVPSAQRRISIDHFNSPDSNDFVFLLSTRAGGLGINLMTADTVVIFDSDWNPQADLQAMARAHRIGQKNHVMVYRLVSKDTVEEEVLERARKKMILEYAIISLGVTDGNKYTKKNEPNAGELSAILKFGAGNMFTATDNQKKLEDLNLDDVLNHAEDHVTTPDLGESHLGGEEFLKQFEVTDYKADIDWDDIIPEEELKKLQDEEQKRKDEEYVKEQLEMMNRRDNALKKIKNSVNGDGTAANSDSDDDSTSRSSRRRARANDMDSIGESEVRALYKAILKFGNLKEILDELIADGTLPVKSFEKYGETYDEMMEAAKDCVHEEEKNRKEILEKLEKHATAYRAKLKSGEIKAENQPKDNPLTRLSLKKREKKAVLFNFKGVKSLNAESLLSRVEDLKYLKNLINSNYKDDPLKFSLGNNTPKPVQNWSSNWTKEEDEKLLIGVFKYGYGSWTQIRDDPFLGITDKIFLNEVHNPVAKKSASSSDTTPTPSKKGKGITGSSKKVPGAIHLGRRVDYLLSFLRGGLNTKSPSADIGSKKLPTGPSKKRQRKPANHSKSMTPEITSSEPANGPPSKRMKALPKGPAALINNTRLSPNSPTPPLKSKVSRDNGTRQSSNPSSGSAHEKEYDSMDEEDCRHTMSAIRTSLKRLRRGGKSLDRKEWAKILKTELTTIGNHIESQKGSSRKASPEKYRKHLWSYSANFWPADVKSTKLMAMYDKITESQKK

Chain of Protein translocase subunit SecA (Escherichia coli (strain K12)) (P10408 whole entry): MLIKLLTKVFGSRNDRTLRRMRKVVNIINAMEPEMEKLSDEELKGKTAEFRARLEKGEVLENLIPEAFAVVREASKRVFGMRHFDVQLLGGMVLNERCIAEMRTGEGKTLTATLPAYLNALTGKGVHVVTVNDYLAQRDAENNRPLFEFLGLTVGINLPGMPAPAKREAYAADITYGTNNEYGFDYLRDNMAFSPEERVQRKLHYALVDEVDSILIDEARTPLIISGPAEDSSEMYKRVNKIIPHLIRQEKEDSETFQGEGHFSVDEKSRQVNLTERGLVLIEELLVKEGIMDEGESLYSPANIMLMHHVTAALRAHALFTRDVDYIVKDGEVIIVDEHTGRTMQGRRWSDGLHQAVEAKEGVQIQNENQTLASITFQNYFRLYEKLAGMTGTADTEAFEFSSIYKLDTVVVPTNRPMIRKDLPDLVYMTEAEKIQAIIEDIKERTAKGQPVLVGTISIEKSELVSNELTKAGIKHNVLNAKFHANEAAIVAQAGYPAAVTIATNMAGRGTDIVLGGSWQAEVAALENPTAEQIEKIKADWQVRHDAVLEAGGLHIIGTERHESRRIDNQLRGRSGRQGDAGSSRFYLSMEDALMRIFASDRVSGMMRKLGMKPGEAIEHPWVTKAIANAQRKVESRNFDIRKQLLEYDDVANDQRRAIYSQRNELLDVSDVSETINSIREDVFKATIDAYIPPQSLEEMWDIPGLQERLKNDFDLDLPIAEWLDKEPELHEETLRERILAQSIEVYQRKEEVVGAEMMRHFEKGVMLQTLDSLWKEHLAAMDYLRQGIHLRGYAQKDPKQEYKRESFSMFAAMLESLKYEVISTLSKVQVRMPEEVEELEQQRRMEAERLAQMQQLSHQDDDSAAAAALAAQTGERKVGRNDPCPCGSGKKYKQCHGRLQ

Row | SMILES | Percent Effect [1] [%] | Percent Effect [2] [%] | Percent Effect [3] [%] | Percent Effect [4] [%] | Percent Effect [5] [%] | Percent Effect [6] [%] | Percent Effect [7] [%] | Percent Effect [8] [%] | Percent Effect [9] [%] | Percent Effect [10] [%] | Percent Effect [11] [%]
1 | Cc1nc(N2CCCC2)nc2c1CCN(C(=O)CC1CC1)CC2 | -4.09 | 20 | -2.46 | 4.72 | 2.75 | -7.22 | 16.1 | 9.15 | -2.12 | 10.3 | -11
2 | c1ccc(-c2nccc(CNCC3CCCN3c3cccnn3)n2)cc1 (stereo unspecified) | -3.71 | -18.4 | 3.25 | -4.68 | -0.94 | 0.383 | -0.501 | 20.1 | 6.37 | -2.44 | 11.3
3 | COC(=O)c1ccc(N2CCN(C(=O)c3cc(C)on3)C(C)C2)cc1 (stereo unspecified) | -1.64 | 12.7 | 13.9 | 10.2 | -3.87 | 0.76 | 9.42 | 7.47 | -2.46 | 3.8 | -6.13
4 | CCSc1cc(C(=O)NCCC(=O)Nc2ccccn2)ccn1 | -5.48 | 2.74 | -2.02 | 1.7 | 6.27 | 0.909 | 8.16 | 15.8 | 5.38 | 17.5 | -3.9
5 | CCc1nnc2n1CCN(C(=O)c1ccc(-c3ccco3)nc1C)C2 | -6.22 | 17.7 | -3.04 | 13.8 | 5.57 | -2.28 | 12.5 | 2.35 | 10.3 | 16.5 | -9.52
6 | CCN1CC2(CC1=O)CN(C(C)=O)CCN(C(=O)c1ccco1)C2 (stereo unspecified) | -1.61 | 5.48 | -6.62 | 5.12 | -0.595 | -4.79 | 5.05 | 4.81 | 1.04 | 3.7 | -1.88
